The structures appear in SMILES notation. About 390 (8.9%) of roughly 4,400 compounds showed an effect of 50% or more. Only a selection was taken, and strong results are over-represented in it overall.

The test relates to Trypanosoma brucei. Nature of the test: DNDI: Inhibition of Human African Trypanosomiasis, SBRI 427, in vitro at 2 ug.mL-1. In kind it is functional.
The % inhibition is the change of the read-out against control, counted positive when it falls. Take `Cc1ccc(/C(=N/O)NCc2ccc(C)o2)c(Oc2ccc3oc4ccccc4c3c2)n1`: the “% inhibition” value was 9%. In the case of `c1ccc(-c2nc(CNCC3CC3)co2)cc1`, the “% inhibition” value amounted to 28%.

Consider `O/N=C(\NC1CCCC1)c1ccc(Oc2cc(Cl)ccc2Cl)nc1`, for which the “% inhibition” value was determined as 99%.

Turning to `CCOc1ccccc1-c1nc(CN2CCCCCC2)co1`, the “% inhibition” value is 7%. In the case of `COc1cc(C)ccc1Oc1nc(C)ccc1/C(=N/O)Nc1ccc(C(C)C)cc1`, the “% inhibition” value is given as 8%. The result for `COCCCNCc1coc(-c2ccccc2)n1` reads 38%.

For the compound `CC1CC(N/C(=N\O)c2ccnc(Oc3cc(Cl)ccc3Cl)c2)CC(C)(C)C1` (stereo not given), the “% inhibition” value is 9%. The same measure for `O/N=C(\NCc1cccs1)c1ccc(Oc2cccc(F)c2)nc1`: 75%.

`Cc1cc(Oc2ccc(/C(=N/O)N3CCCCCC3)cn2)cc(C(C)C)c1`: the “% inhibition” value amounted to 21%. The result for `CCOc1ccc(-c2nc(CN3CCN(C(=O)c4ccco4)CC3)co2)cc1` reads 0%. The result for `CSCCN/C(=N\O)c1ccc(Oc2ccc(Cl)cc2)nc1` reads -6%. As for `COc1cccc(-c2nc(CN3CCN(c4ccccn4)CC3)co2)c1`, the “% inhibition” value came out at -9%. For `CCCN/C(=N\O)c1ccc(Oc2cc(C)cc(C)c2)nc1`, the “% inhibition” value is on record as 20%.

As for `CC(C)(C)CNCc1coc(-c2ccccc2Br)n1`, the “% inhibition” value was determined as 7%. On to `Cc1cc(Oc2ncccc2/C(N)=N/O)cc(C(C)C)c1`, for which the “% inhibition” value turned out to be 20%. With `CCOc1ccccc1CN/C(=N\O)c1cccnc1OCC(C)C`, the “% inhibition” value is given as 3%. On to `CCCCN(CC)Cc1coc(-c2cccc(OC)c2)n1`, for which the “% inhibition” value is on record as -18%.

As for `COc1ccc(CNCc2coc(-c3ccccc3C)n2)c(OC)c1`, the “% inhibition” value is on record as 5%.

`O/N=C(\NC1CCC1)c1cccnc1Oc1ccccc1OCc1ccccc1`: the “% inhibition” value came out at 97%.

Consider `C=CCN1CCN(/C(=N\O)c2ccnc(Oc3ccc(C)c4c3CCC4)c2)CC1`, for which the “% inhibition” value was 22%.

With `CSc1ccc(Oc2cc(/C(=N/O)NC3CCc4ccccc43)ccn2)cc1` (stereo not given), the “% inhibition” value was 9%. The same measure for `CCCCN(CC#N)Cc1coc(-c2ccc(OC)cc2)n1`: 1%.

`CCCN/C(=N\O)c1ccc(C)nc1Oc1cccc(C(C)C)c1`: the “% inhibition” value is given as 4%.

As for `CCOc1ccc(-c2nc(CNCc3cccc(OC)c3OC)co2)cc1`, the “% inhibition” value is given as 3%. As for `O/N=C(\NCc1c(F)cccc1F)c1ccnc(Oc2ccc(F)c(Cl)c2)c1`, the “% inhibition” value is 30%. On to `Cc1cccc(Oc2ccc(/C(=N/O)NC3CCc4ccccc43)cn2)c1` (stereo not given), for which the “% inhibition” value is 10%.

For the compound `Cc1ccc(Oc2ncccc2/C(=N/O)N2CC(C)CC(C)C2)c2c1CCC2` (stereo not given), the “% inhibition” value is 6%. As to `C1=CCN(Cc2coc(-c3ccco3)n2)CC1`, the “% inhibition” value came out at 30%.

In the case of `Cc1ccc(-c2nc(CNc3ccccc3C)co2)cc1`, the “% inhibition” value is given as -4%. `Clc1ccc(-c2nc(Cn3ccnc3)co2)c(Cl)c1`: the “% inhibition” value stood at 5%. The result for `COc1ccc(-c2nc(CNCc3ccc(OC)cc3OC)co2)cc1` reads 4%; that for `CN(/C(=N\O)c1ccc(Oc2ccc3oc4ccccc4c3c2)nc1)C1CCCCC1`, 22%. The result for `O/N=C(\NCC1CCCCC1)c1cccnc1Oc1ccc(-n2cncn2)cc1` reads 90%; that for `c1ccc(N2CCN(Cc3coc(-c4ccco4)n3)CC2)nc1`, 4%. The result for `O/N=C(\NC1CCc2ccccc21)c1cccnc1Oc1ccc2ccccc2c1` (stereo not given) reads 97%. Regarding `Cc1cccc(CNCc2coc(-c3ccccc3Br)n2)c1`, the “% inhibition” value stood at -1%. The result for `Cc1ccc(Oc2nc(C)ccc2/C(=N/O)N2CCSC2)c(C)c1` reads 26%; that for `CN(Cc1ccccc1)Cc1coc(-c2cccc3ccccc23)n1`, -2%; that for `O/N=C(/c1cccnc1OCc1ccccc1F)N1CCN(c2ccc(F)cc2)CC1`, -19%. The same measure for `Cc1ccc(/C(=N/O)NC2CCCC2)c(OCC2CCCCC2)n1`: 12%; for `CSc1ccc(Oc2nc(C)ccc2/C(=N/O)NC2CCc3ccccc32)cc1C` (stereo not given): 21%.

As for `Cc1ccc(/C(=N/O)NC2CCCC2)c(Oc2ccc3oc4ccccc4c3c2)n1`, the “% inhibition” value is listed as 99%.

On to `Cc1ccc(-c2nc(CNC(c3ccccc3)c3ccccc3)co2)cc1`, for which the “% inhibition” value is given as -9%.

Take `O/N=C(\NCc1ccccc1)c1cccnc1Oc1ccc(F)cc1Cl`: the “% inhibition” value was determined as 94%. Regarding `CC(C)COc1ncccc1/C(=N/O)N1CCC(C)CC1`, the “% inhibition” value was -1%. The result for `Cc1ccc(/C(=N/O)NC2CCc3ccccc32)c(Oc2c(F)c(F)cc(F)c2F)n1` (stereo not given) reads 7%; that for `O/N=C(/c1ccc(Oc2ccc(Cl)cc2)nc1)n1ccnc1`, 0%. As for `Cc1ccc([C@@H](C)NCc2coc(-c3ccc(OC(F)(F)F)cc3)n2)cc1`, the “% inhibition” value was found to be -17%. The same measure for `CCOc1ccc(-c2nc(Cn3nc(N)cc3-c3ccccc3)co2)cc1`: -17%; for `CC1CCC(N/C(=N\O)c2ccc(Oc3ccc(F)cc3)nc2)CC1` (stereo not given): 16%; for `CCC(C)(C)N/C(=N\O)c1ccc(C)nc1Oc1ccc(F)c(Cl)c1`: -27%. The same measure for `CCOc1ccc(Oc2cc(/C(=N/O)NCc3ccc(OC)cc3)ccn2)cc1`: -4%; for `CC(C)COc1ncccc1/C(=N/O)NC1CCC(C)CC1` (stereo not given): 83%; for `CCCC(CCC)NCc1coc(-c2ccccc2Br)n1`: -3%. The same measure for `CC1CC(NCc2coc(-c3ccc(C(F)(F)F)cc3)n2)CC(C)(C)C1` (stereo not given): 98%; for `COCCN/C(=N\O)c1cccnc1Oc1ccc(C(C)C)cc1`: 97%. In the case of `Cc1ccc(CN/C(=N\O)c2cccnc2Oc2ccc3ccccc3c2)o1`, the “% inhibition” value worked out at 19%. The same measure for `c1ccc(CN2CCN(Cc3coc(-c4cccc5ccccc45)n3)CC2)cc1`: 18%; for `Cc1cn(Cc2coc(-c3ccc(C(F)(F)F)cc3)n2)c(C)n1`: 2%; for `CC1CCCCN1CCCNCc1coc(-c2ccc(Cl)cc2Cl)n1` (stereo not given): 99%.

For `COC(=O)c1cn(Cc2coc(-c3ccc(Br)cc3)n2)cn1`, the “% inhibition” value is recorded as 16%. The same measure for `Cc1ccc(/C(=N/O)NCc2ccncc2)c(Oc2cc(Cl)ccc2Cl)n1`: -10%; for `C[C@@H]1C(NCc2coc(-c3cccc(F)c3)n2)C[C@H]2C[C@@H]1C2(C)C` (stereo not given in full): 90%. The result for `COc1ccc(-c2nc(CN(C)C3CCN(Cc4ccccc4)C3)co2)cc1` (stereo not given) reads -9%; that for `CSc1ccc(Oc2ncccc2/C(=N/O)NCc2cccnc2)cc1`, 2%.

The values are drawn from ChEMBL document CHEMBL1857833, “Screening and optimization of specific chemical series against human African Trypanosomiasis (HAT)”.
